This passage reports composite z-score and z-score results from PubChem BioAssay.

SMILES strings stand for the structures. Activity calls are given as the source filed them.

Test [1] is described as follows: binders of probe aFSTL3 on microarray, primary screen, stem cell growth factor project, biochemical, small-molecule microarray, fluorescence 635/667 (AID 1064).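 Note: measures binding of the biotinylated anti-FSTL3 antibody to printed compounds.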 The following applies: higher = more signal.
Test [2] in a line: binders from COS7 lysate, DM2A8 probe, primary screen, torsin A project, cell lysate, small-molecule microarray, fluorescence 635/667 (AID 1065). The settings on record: higher = more signal, COS7 lysate expressing mutant human TOR1A.
Test [3] in a line: binders of probe aFGF2 on microarray, primary screen, stem cell growth factor project, biochemical, small-molecule microarray, fluorescence 635/667 (AID 1067).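 Note: measures binding of biotinylated aFGF2 protein to printed compounds on slides; z-score merges feature fluorescence and signal-to-noise across triplicate slides.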 The settings on record: higher = more signal.
Test [4] can be described thus: binders of probe aFGF10 on microarray, primary screen, stem cell growth factor project, biochemical, small-molecule microarray, fluorescence 635/667 (AID 1071).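 Note: score merges 667 nm spot intensity and signal to noise from triplicate slides.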 The following applies: higher = more signal.
In test [5] the target is Neurogenic locus notch homolog protein 2 (Homo sapiens) (UniProt Q04721). Briefly: Notch2 binders on small-molecule microarrays, primary screen, biochemical, small-molecule microarray, 635 nm fluorescence, stem cell growth factors (AID 1073). The settings on record: Notch2 binding, higher = more signal.
Sequence of Neurogenic locus notch homolog protein 2 (Homo sapiens) (Q04721 whole entry, looked up, canonical isoform): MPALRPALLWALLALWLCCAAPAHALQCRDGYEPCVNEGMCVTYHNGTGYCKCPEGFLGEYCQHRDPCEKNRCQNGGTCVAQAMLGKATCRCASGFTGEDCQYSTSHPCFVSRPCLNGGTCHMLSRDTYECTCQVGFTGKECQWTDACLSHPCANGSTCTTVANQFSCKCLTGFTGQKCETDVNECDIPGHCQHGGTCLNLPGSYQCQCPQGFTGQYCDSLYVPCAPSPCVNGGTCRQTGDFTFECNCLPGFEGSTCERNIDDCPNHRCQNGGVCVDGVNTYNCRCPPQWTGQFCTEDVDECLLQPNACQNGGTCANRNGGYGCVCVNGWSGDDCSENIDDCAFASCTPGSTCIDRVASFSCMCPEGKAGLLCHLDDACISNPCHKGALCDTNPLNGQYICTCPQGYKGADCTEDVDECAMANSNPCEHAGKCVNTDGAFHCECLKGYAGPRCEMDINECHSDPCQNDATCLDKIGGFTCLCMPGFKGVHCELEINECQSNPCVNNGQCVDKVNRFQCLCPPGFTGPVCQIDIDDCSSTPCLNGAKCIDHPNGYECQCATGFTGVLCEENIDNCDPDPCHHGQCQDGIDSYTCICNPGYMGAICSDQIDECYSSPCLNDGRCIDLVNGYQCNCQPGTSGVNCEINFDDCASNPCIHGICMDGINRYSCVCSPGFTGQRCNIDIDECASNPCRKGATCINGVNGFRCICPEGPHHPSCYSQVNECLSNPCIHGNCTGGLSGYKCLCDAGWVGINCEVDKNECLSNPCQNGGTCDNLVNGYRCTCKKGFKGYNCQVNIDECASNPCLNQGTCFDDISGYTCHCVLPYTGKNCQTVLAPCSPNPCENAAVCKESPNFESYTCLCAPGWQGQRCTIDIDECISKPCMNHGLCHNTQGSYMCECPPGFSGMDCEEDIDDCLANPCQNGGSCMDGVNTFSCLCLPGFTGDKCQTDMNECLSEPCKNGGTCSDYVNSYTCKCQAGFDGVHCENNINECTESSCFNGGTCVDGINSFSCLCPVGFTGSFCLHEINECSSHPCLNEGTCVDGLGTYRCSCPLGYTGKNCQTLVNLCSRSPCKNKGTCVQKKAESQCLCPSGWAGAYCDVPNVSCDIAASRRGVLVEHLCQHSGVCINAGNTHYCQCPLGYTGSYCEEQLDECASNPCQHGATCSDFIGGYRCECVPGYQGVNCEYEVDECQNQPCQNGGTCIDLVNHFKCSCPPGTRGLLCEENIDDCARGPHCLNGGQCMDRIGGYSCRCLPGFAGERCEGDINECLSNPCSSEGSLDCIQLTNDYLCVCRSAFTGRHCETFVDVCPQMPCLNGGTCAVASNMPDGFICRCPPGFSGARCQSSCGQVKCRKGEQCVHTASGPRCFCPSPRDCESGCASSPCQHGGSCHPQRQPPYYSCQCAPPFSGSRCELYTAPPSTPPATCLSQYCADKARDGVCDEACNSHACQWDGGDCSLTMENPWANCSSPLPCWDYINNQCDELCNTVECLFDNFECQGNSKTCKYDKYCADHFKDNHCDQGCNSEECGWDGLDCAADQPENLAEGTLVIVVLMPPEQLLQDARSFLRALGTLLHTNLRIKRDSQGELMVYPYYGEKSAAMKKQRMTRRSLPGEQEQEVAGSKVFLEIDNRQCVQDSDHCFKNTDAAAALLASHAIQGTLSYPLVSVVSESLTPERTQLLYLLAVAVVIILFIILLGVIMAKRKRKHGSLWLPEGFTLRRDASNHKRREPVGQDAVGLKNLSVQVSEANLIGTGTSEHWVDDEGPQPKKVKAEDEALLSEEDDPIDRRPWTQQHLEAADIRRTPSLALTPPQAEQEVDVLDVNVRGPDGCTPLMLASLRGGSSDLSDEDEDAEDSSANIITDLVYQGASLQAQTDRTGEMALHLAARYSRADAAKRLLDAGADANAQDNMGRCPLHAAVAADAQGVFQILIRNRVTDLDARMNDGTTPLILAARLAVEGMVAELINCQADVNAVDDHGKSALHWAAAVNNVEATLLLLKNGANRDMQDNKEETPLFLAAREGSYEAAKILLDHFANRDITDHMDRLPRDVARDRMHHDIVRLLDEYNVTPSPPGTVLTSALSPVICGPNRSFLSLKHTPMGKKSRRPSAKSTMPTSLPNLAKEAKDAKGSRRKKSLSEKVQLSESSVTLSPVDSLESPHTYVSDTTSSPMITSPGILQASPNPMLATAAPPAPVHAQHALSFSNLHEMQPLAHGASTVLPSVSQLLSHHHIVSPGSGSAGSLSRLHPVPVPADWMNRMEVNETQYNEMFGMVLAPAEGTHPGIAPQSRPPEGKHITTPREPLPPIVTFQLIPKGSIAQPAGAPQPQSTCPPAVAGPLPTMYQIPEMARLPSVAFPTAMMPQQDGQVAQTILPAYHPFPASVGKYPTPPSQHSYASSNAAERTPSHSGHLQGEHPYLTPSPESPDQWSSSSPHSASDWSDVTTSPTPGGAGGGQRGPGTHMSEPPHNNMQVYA
The target in test [6] is Pro-neuregulin-1, membrane-bound isoform (Homo sapiens) (UniProt Q02297). Briefly: NRG1 binders on small-molecule microarrays, primary screen, psychiatric disease protein project, biochemical, small-molecule microarray, fluorescence 635/667 (AID 1075).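 Note: score combines 667 nm spot fluorescence with signal to noise.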 The following applies: NRG1 binding, 635 nm fluorescence, higher = more signal.
Sequence of Pro-neuregulin-1, membrane-bound isoform (Homo sapiens) (Q02297 whole entry, looked up, the tested form may be a part, canonical isoform): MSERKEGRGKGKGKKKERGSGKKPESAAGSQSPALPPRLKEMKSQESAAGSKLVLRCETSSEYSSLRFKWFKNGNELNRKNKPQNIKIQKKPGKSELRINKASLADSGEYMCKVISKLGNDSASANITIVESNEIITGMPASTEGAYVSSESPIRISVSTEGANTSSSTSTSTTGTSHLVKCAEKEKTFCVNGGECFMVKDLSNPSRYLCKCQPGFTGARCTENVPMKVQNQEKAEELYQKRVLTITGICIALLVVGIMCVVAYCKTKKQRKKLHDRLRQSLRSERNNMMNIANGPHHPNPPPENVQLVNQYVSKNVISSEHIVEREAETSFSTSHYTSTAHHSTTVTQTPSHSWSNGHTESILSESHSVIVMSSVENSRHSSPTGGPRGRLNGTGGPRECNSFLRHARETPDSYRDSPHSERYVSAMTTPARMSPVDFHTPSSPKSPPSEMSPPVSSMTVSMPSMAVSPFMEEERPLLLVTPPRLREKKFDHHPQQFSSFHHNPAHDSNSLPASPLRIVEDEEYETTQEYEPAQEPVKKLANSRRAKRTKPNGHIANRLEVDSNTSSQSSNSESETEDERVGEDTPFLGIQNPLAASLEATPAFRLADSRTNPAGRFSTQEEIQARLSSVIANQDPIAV
Test [7] relates to Neuregulin-1 EGF-like domain. Briefly: binders of neuregulin-1 EGF-like domain, primary screen, biochemical, small-molecule microarray, 635 nm fluorescence (AID 1081).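 Note: binding of the protein to compounds printed on small-molecule microarray slides.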 The following applies: small-molecule microarray binding, higher = more signal.
A short description of test [8]: FRG1 promoter luciferase signal modulators, primary screen, FRG1 inhibition for FSHD, cell-based, C2C12 myotubes, firefly/Renilla luciferase, luminescence (AID 1084). The settings on record: higher = more signal, called active from +8 up or from −8 down.
Test [9] is described as follows: binders of probe aFST on microarray, primary screen, stem cell growth factor project, biochemical, small-molecule microarray, fluorescence 635/667 (AID 1086).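 Note: score merges 667 nm fluorescence with signal-to-noise of each printed compound spot.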 The settings on record: higher = more signal.
Test [10] can be described thus: binders of probe aHhip on microarray, primary screen, stem cell growth factor project, biochemical, small-molecule microarray, fluorescence 635/667 (AID 1087).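 Note: score merges spot fluorescence at 667nm with spot signal to noise ratio.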 The following applies: higher = more signal.
Test [11] deals with PRMT1 (protein arginine N-methyltransferase 1). Briefly: PRMT1 binders on small-molecule microarrays, primary screen, biochemical, small-molecule microarray, 635 nm fluorescence (AID 1088).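 Note: binding of Prmt1 protein to compounds spotted on small-molecule microarray slides.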 The following applies: small-molecule microarray binding, higher = more signal.
A short description of test [12]: yeast growth modulation, basal conditions, primary screen, YJM789 clinical isolate, OD600, 24 h (AID 1089).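 Note: growth of clinical yeast isolate S. cerevisiae YJM 789 seeded 1000 cells per well; test concentration not given here.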 The following applies: S. cerevisiae YJM789 growth, higher = more signal, called active from +8 up or from −8 down.
Test [13] can be described thus: fission yeast growth modulation, primary screen, strain 972, OD600, 24 h, no modulator (AID 1090).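 Note: basal condition with compound alone and no growth modifier present; test concentration not given here.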 The settings on record: S. pombe 972 growth, higher = more signal, called active from +8 up or from −8 down.
A short description of test [14]: S. cerevisiae growth modulation with rapamycin, primary screen, strain BY4716, OD600, 96 h (AID 1091). Note: test concentration not given here. The settings on record: higher = more signal, called active from +8 up or from −8 down.
Test [15] deals with Torsin-1A-interacting protein 2 (Homo sapiens) (UniProt Q8NFQ8). Briefly: LULL1 binders on small-molecule microarray, primary screen, cell lysate, human LULL1 lysate, 635/667 nm fluorescence (AID 1092).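 Note: probe is lysate of COS7 cells overexpressing human LULL1; score merges per-feature 667 nm fluorescence with signal-to-noise.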 The settings on record: hLULL1 lysate binding, 635 nm fluorescence, higher = more signal.
Sequence of Torsin-1A-interacting protein 2 (Homo sapiens) (Q8NFQ8 whole entry, looked up): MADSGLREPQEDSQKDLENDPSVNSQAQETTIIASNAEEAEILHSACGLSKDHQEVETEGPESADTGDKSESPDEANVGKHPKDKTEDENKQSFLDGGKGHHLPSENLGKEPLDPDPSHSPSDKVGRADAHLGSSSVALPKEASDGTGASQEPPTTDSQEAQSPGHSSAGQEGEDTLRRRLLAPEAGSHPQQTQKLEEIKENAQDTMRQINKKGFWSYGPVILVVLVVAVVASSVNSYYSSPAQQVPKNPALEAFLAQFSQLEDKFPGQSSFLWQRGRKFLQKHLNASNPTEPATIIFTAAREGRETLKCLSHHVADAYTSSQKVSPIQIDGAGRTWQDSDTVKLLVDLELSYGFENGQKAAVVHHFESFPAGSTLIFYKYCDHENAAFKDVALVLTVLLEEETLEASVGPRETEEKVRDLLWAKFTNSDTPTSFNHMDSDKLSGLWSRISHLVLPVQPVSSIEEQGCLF
Test [16] in a line: E. coli growth modulation, two-sided OD650, primary screen, E. coli filamentation project, strain DRC41, 24 h (AID 1093).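 Note: MC1000 strain lacking acrAB efflux and sulA so SOS filamentation is blocked; test concentration not given here.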 The following applies: OD650, 24 h, higher = more signal, called active from +8 up or from −8 down.
Test [17] can be described thus: small-molecule microarray binders of probe aLefty2, primary screen, biochemical, biotinylated probe, 635/667 nm fluorescence (AID 1094).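 Note: score merges spot fluorescence near 667 nm with spot signal-to-noise ratio.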 The settings on record: higher = more signal.
The subject of test [18] is Noggin (protein binding on small-molecule microarray). Briefly: Noggin binders on small-molecule microarray, primary screen, biochemical, 635/667 nm fluorescence (AID 1095).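 Note: score merges 667 nm feature fluorescence with signal to noise over triplicate slides.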 The following applies: 635 nm fluorescence, higher = more signal.
Test [19] deals with Neurogenic locus notch homolog protein 3 (Homo sapiens) (UniProt Q9UM47). Briefly: NOTCH3 binders on small-molecule microarray, primary screen, biochemical, 635/667 nm fluorescence (AID 1096). The settings on record: NOTCH3 binding, 635 nm fluorescence, higher = more signal.
Test [20] is described as follows: small-molecule microarray binders of probe aEGFR, primary screen, biochemical, biotinylated probe, 635/667 nm fluorescence (AID 1097).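 Note: probe is a biotinylated anti-EGFR antibody binding compounds printed on slides; score combines fluorescence near 667 nm and signal to noise of each spot.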 The following applies: higher = more signal.

Take `COc1ccc(OC[C@@H]2CC3[C@@H](c4ccc(Br)cc4)[C@H](C)CC[C@H]3C(=O)O2)cc1` (stereo not given in full): the composite z-score was -0.416 in test [1]; 0.138 in test [2]; -0.142 in test [3]; 0.0248 in test [4]; 0.407 in test [5]; 0.093 in [6]. The composite z-score in test [7] is -0.216; in [9], 0.204; in test [10] it was -0.0645; in test [11], 0.112; in test [15], 0.82; in test [17] it was -0.158. For the same compound, the values for the composite z-score in test [18], in test [19] and in [20] were 0.991, 0.509 and -0.159, respectively. The z-score was -0.321 (inactive) in [8]; -0.251 (inactive) in test [12]; -2.64 (inactive) in test [13]; 0.0176 (inactive) in [14]; -0.145 (inactive) in [16].

In the case of `COC(=O)[C@H](C)NC(=O)CCC1CC(OC(=O)NCCc2ccc(F)cc2)CC2(CCCC(COC(=O)NCCOc3ccccc3)O2)O1` (stereo not given in full), the composite z-score in [1] is -0.443; in test [2] it was 0.269; in [3] it was -0.0392; in [4], 0.532; in test [5], 1.34; in test [6], 0.672. Moreover, the composite z-score was 0.933 in test [7]; 0.238 in test [9]; -0.173 in test [10]; 1.46 in test [11]; 2.64 in [15]; -0.0073 in test [17]. Besides, the composite z-score was 0.724 in [18], 1.06 in test [19] and -0.106 in [20]. Also, the z-score in [8] was 0.907 (inactive); in test [12], -0.233 (inactive); in [13], 0.927 (inactive); in [14], 1.12 (inactive); in test [16], 0.219 (inactive).

As to `COC(=O)[C@H](C)NC(=O)CCC1CC(OC(=O)NCc2ccc3c(c2)OCO3)CC2(CCCC(COC(=O)NCc3ccccc3)O2)O1` (stereo not given in full), the composite z-score in test [1] is -0.344; in [2] it was 0.0374; in test [3] it was 0.0025; in [4] it was 0.721; in [5], 0.748; in test [6], 0.52. Further, the composite z-score in test [7] was 0.877; in test [9], 0.0613; in [10] it was -0.212; in test [11], 1.23; in test [15], 1.64; in test [17], -0.157. The figures for the composite z-score in [18], in test [19] and in test [20] were 0.888, 1.09 and -0.0234, respectively. In addition, the z-score in test [8] is -0.156 (inactive); in test [12], 0.24 (inactive); in test [13], 0.532 (inactive); in test [14], 0.274 (inactive); in [16] it was 0.326 (inactive).

Take `CC(C)C(=O)N[C@H]1CCCN1C(=O)C=Cc1ccccc1`: the composite z-score in test [1] is -0.174; in test [2], 0.253; in [3], -0.0212; in [4] it was 0.803; in test [5], 0.74; in test [6], -0.219. In addition, the composite z-score in test [7] was 0.72; in test [9], 0.214; in test [10], -0.0319; in test [11], 0.876; in test [15] it was 0.0445; in test [17] it was -0.0022. Moreover, the composite z-score was 1.13 in test [18], 0.826 in [19] and 0.125 in test [20]. For the same compound, the z-score in test [8] was -0.302 (inactive); in test [12], 0.624 (inactive); in test [13] it was 0.495 (inactive); in test [14], 1.02 (inactive); in [16] it was 0.267 (inactive).

On to `COC(=O)[C@@H]1CC[C@H](C)[C@@H](c2ccc(Br)cc2)N1C(=O)C(F)(F)F`, for which the composite z-score in [1] was -0.23; in test [2], -0.214; in test [3], -0.108; in test [4], -0.148; in test [5], -0.232; in [6], -0.493. The composite z-score is -0.677 in test [7]; -0.249 in [9]; -0.412 in [10]; -1.18 in [11]; 1.25 in [15]; -0.22 in [17]. Further, the composite z-score in [18] is -0.281; in [19], -0.446; in test [20], -0.226. For the same compound, the z-score in test [8] is -0.589 (inactive); in [12], 0.61 (inactive); in test [13] it was 0.186 (inactive); in test [14], 2.16 (inactive); in test [16], 0.11 (inactive).
